Results as given in the supplement of paper PMC6555819.

How the values were obtained:
Assay in all cases: PBM binding z-score (relative to random genomic background probes); higher = stronger binding; sequences stand for … in GC…GCGATTGACAGCGTAGAATGAAGG
[1] = tested on: RARb homodimer (NR concentration 270 nM)
Method in brief: (§1)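 Random background probes are the reference for binding z-scores. These scores derive from regression-normalized fluorescence on custom Agilent 4×180K protein-binding microarrays incubated 1 h with ligand-free nuclear receptor dimers. Binding was detected with antibodies against each partner (one per run).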

[2] = tested on: RARg:RXRa (NR concentration 270 nM, RXRa partner concentration 90 nM)
Method in brief: as §1

[3] = tested on: RARg homodimer (NR concentration 270 nM)
Method in brief: as §1

[4] = tested on: RXRa DBDmut IVT, anti-RXR (DBD mutation: RXRa K156A/R161A, NR concentration 90 nM)
Method in brief: as §1

[5] = tested on: RXRa homodimer (NR concentration 180 nM)
Method in brief: as §1

[6] = tested on: THRa:RXRa (NR concentration 90 nM, RXRa partner concentration 90 nM)
Method in brief: as §1

[7] = tested on: THRa homodimer (NR concentration 90 nM)
Method in brief: as §1

[8] = tested on: VDR homodimer (NR concentration 270 nM)
Method in brief: as §1

Sequence	PBM binding z-score [1]	PBM binding z-score [2]	PBM binding z-score [3]	PBM binding z-score [4]	PBM binding z-score [5]	PBM binding z-score [6]	PBM binding z-score [7]	PBM binding z-score [8]
AGAATGAGGTTATGCGTAGATCAGGGAAGAAAGT	0.687	1.51	1.09	1.23	1.99	2.24	0.599	0.644
CGAACTAGGTCAGAACAGGACAGTGTAGGATGAT	2.16	2.56	3.47	0.551	1.28	3.47	0.227	0.291
TCGAGTAGGTTAGGGTCATTCAGAATGGCGTCGA	3.05	3.8	2.8	2.11	4.66	3.83	2.62	3.97
CCTTACGGGTCACTGACAGGTTATAGTATTTGGA	3.11	5.61	4.34	1.85	5.18	3.04	0.562	1.17
ATATGTAGGTTAGCTGGGGTCATTGAGACTAGGC	3.66	4.03	2.91	1.82	5.63	4.83	3.21	5.12
ACTATTCGTTGAGACGAGGGCAACCGATAGGTTG	1.26	0.489	0.81	0.393	0.523	1.33	0.648	0.643
AGTCAAAGTTCACTAGGTAATGTAAGATTCAGCT	3.71	4.84	5.6	4.39	3.73	1.91	-0.139	3.81
CGTCCACGGTCAAAGGTCAGTGAAGAGATGACGG	4.48	6.76	6.04	0.983	7.05	3.11	0.0529	0.561
TCATATAGGTAATACAGGTGTAAGTCGGCATCTA	-0.213	0.547	0.355	1.67	1.03	0.384	0.316	0.283
GGAACGAGGGCACTCGAGTTGATAGCATGGCGAT	0.585	0.902	1.45	2.21	0.67	2.41	-0.47	1.75
ATATGTAGGTTAGCTGGGTTCATTCAGACTAGGC	1.47	1.58	0.836	2.97	2.38	3.54	0.442	6.88
ATCGAAAGATCGAGGTGAGTATAGAGAAAGGGAA	-0.0948	0.227	0.358	-0.896	0.294	0.955	0.245	-0.151
AGAATGAGGTTACCAAAGATCTGGGAAACGCTTG	0.57	1.94	1.49	0.786	2.42	2.51	0.542	0.122
CAAACTAGGTAAAGAGGTCAAAGTCCGCTTCCCG	4.1	5.02	4	2.13	5.62	3.75	1.47	4.05
ATCGAAAAGTCGAGGTGAGTATAGAGAAAGGGAA	0.0212	0.371	0.476	-0.67	0.323	1.17	0.201	-0.198
ATCTAAAGGTCGTGAGGTGAGTATACAGAAAGGC	3.14	4.55	4.01	2.22	5.37	3.44	1.84	1.7
TCTATTAGTTCATTAGGGCAACCGAAACAGCGGA	2.52	2.4	2.37	3.46	1.12	1.45	0.899	3
ATATGTAGGTAAGCTGGGGTCATTCAGACTAGGC	3.48	3.82	2.24	1.8	5.36	4.65	3.38	4.3
TAGCCTAGGTCATGCGCCAGTATACCACGCGAAC	2.94	3.96	4.3	0.931	3.24	3	1.31	0.653
ATATGTAGGTTACATCCGGGACATTCAGGCTATG	0.852	1.56	1.27	0.669	1.27	2.66	1.46	0.967
ATCTTTAGGTAACAAGTTCAGTGAAAGAGAGGAC	2.04	1.56	1.48	1.65	0.993	2.13	1.4	2.79
GGAACGAGGGCCAAGTTGATAGCATCTGTCGACG	-0.0615	0.0796	0.46	0.125	0.105	-0.432	-0.99	-0.364
CGAACTAGGTCATCCAGGACATTGAATACATTGA	3.11	3.95	4.63	2.66	2.95	3.87	2.27	3.47
TCTTGTAGTTCAAGCAGGTTAAGAAAGCCTGAGT	1.48	1.44	1.65	2.37	1.47	1.63	-0.0988	2.02
CTCGAAAGGTCGTGCTGAGGTGAGTATACCAAAC	3.29	5.56	4.04	1.92	4.81	4.6	1.38	1.06
TAGCCTAGGACATTGGGCCAGTATAGTACGCATC	-0.251	-0.0558	0.0958	-0.671	-0.0784	0.281	-0.00513	-0.291
TAGCCTAGGTCAGAGCGGGCCAGTATACGCTATA	1.85	2.55	3.13	-0.459	1.18	2.85	-0.121	-0.402
TCAAGTAGGTTACCAATGGGGCATTCAGCTTTCT	1.04	1.42	0.77	1.45	0.978	0.342	-0.498	-0.25
